Earlier results as cited in PubChem BioAssay AID977611.
Hit rate of the full screen: of about 3,900 compounds, about 3,900 (100%) were called active. No cut-off is given here; in the data, nearly all actives have Kd up to about 4200 µM. The set was probably picked from earlier hits. This is one part of the list. Peptide text beside a SMILES is read from it.

Assay: PubChem AID 977611
Details: PDB protein-ligand complexes, literature Kd

Compound: CC(C)=CCNc1ncnc2c1ncn2[C@@H]1O[C@H](CO[P+](O)(O)O)[C@@H](O)[C@H]1O
- Kd (protein: 2'-deoxynucleoside 5'-phosphate N-hydrolase 1, DNPH1 (RCL), PDB entry 4kxm): 2.6 µM (active)

Compound: CCc1cn([C@@H]2O[C@H](CO)[C@@H](O)[C@H]2O)c2ncnc(N)c12
- Kd (protein: Adenosine kinase ADK, PDB entry 4pvv): 0.33 µM (active)

Compound: O[C@@H]1[C@H](O)[C@@H](CO[P+](O)(O)O)O[C@H]1n1cnc2c(NC3CCCC3)ncnc21
- Kd (protein: 2'-deoxynucleoside 5'-phosphate N-hydrolase 1, DNPH1 (RCL), PDB entry 4kxl): 0.6 µM (active)

Compound: CN(C)[C@@H](Cc1cnc[nH]1)C(=O)O
- Kd (protein: Histidine-specific methyltransferase EgtD, PDB entry 4pin): 4 µM (active)
- Kd (protein: Histidine-specific methyltransferase EgtD, PDB entry 4pio): 2 µM (active)

Compound: C=C1C/C=C/[C@H](OC)[C@H](OC(N)=O)C(=C)C[C@@H](C)[C@@H](O)[C@@H](OC)C[C@H](C)CC2=C(OC)C(=O)C(C)=C(NC1=O)C2=O
- Kd (protein: ATP-DEPENDENT MOLECULAR CHAPERONE HSP82, PDB entry 4as9): 16.3 µM (active)

Compound: OCc1cn([C@H]2O[C@H](CO)[C@@H](O)[C@H](O)[C@@H]2O)nn1
- Kd (protein: Concanavalin-A ConA, PDB entry 4pf5): 3.3 µM (active)

Compound: CCC(=O)O[C@H](CCOCc1ccccc1)[C@@H](C)[C@H](O)[C@@H](C)CCC(=O)[C@H](C)[C@H](OC(C)=O)[C@H](C)/C=C/N(C)C=O
- Kd (protein: Actin, alpha skeletal muscle, PDB entry 4k42): 0.285 µM (active)

Compound: NC1N=C2NN=C(CC(=O)O)C(=O)C2C(=O)N1 (stereo unspecified)
- Kd (protein: Dihydropteroate Synthase, PDB entry 4dai): 0.11 µM (active)

Compound: O=C1NC(=O)[C@H](Cc2ccccc2)N1
- Kd (protein: Mhp1, PDB entry 2JLO): 54 µM (active)

Compound: O=C1N=C(Cc2cccc(Br)c2)C(=O)N1
- Kd (protein: nucleobase-cation-symport-1 family hydantoin transporter Mhp1, PDB entry 4d1c): 2 µM (active)

Compound: CCCCCCCCC(=O)c1cc(O)c(O)c(O)c1
- Kd (protein: Nuclear receptor subfamily 4 group A member 1, PDB entry 4jgv): 0.27 µM (active)

Compound: C[C@]12CC(=O)[C@H]3[C@@H](CCC4=CC(=O)CC[C@@]43C)[C@@H]1CC[C@@H]2C(=O)CO
- Kd (protein: Phospholipase A2 VRV-PL-VIIIa, PDB entry 4qf7): 0.0025 µM (active)

Compound: H-GALGGAKQAGAV-OH
- Kd (protein: Clumping factor A (ClfA), PDB entry 2vr3): 10.5 µM (active)

Compound: H-QQHHLGGAKQAGDV-OH
- Kd (protein: FIBRONECTIN-BINDING PROTEIN A, PDB entry 4b60): 3.7 µM (active)

Compound: H-FNYESTNPFTAK-OH
- Kd (protein: EH domain-containing protein 1 C-terminal domain, PDB entry 2kff): 245 µM (active)

Compound: H-KSAVTTVVNP-OH
- Kd (protein: Integrin beta-1-binding protein 1, PDB entry 4dx9): 5 µM (active)

Compound: H-LESKPYNPFEEEEED-OH
- Kd (protein: C-terminal domain of EH domain-containing protein 1, PDB entry 2ksp): 57 µM (active)

Compound: H-FNYESTGPFTAK-OH
- Kd (protein: EH domain-containing protein 1 C-terminal domain, PDB entry 2kfh): 2400 µM (active)

Compound: H-FNYESTDPFTAK-OH
- Kd (protein: EH domain-containing protein 1 C-terminal domain, PDB entry 2kfg): 1200 µM (active)

Compound: COC1=CC=C2CC3C4CC5OCOC5CC4CCN3C[C@H]2[C@@H]1OC (stereo partly specified)
- Kd (protein: Putative regulatory protein, PDB entry 3vw2): 17.9 µM (active)

Compound: Cc1cc2c([nH]1)NC(=O)N([C@@H]1O[C@H](CO)[C@@H](O)[C@H]1O)C2
- Kd (protein: NupC family protein CNT-7C8C, PDB entry 4pd8): 0.94 µM (active)

Compound: CC[C@H](C)[C@H](NC(=O)[C@H](CC(=O)O)NC(=O)[C@@H](N)CC(=O)O)C(=O)N[C@@H](CO[P+](O)(O)O)C(=O)N[C@@H](CC(C)C)C(=O)N[C@@H](CC(C)C)C(=O)N[C@@H](CCCCN)C(=O)O
- Kd (protein: human GGA1(Golgi-localizing, ?-adaptin ear homology domain, ARF-interacting) VHS domains, PDB entry 1ujk): 0.27 µM (active)

Compound: H-DDISLLK-OH
- Kd (protein: human GGA1(Golgi-localizing, ?-adaptin ear homology domain, ARF-interacting) VHS domains, PDB entry 1ujj): 0.8 µM (active)

Compound: Cc1nc2ccccc2c(-c2ccc3c(c2)CCCO3)c1[C@H](OC(C)(C)C)C(=O)O
- Kd (protein: Integrase IN CCD (H171T mutant), PDB entry 4tsx): 10.3 µM (active)

Compound: CN(C)Cc1c[nH]c2c(CCCO)cccc12
- Kd (protein: Phospholipase A2 VRV-PL-VIIIa, PDB entry 4qgd): 0.037 µM (active)

Compound: H-TNLYML-OH
- Kd (protein: E. coli UDP-N-acetylglucosamine acyltransferase (LpxA), PDB entry 4j09): 17 µM (active)

Compound: C[C@H](N)C(=O)N[C@@H](CO[P+](O)(O)O)C(=O)N[C@@H](CCC(N)=O)C(=O)N[C@@H](CCC(=O)O)C(=O)N[C@@H](Cc1ccc(O)cc1)C(=O)O
- Kd (protein: Mediator of DNA damage checkpoint protein 1(MDC1/NFBD1), PDB entry 2azm): 2.2 µM (active)

Compound: H-DAEFRA-OH
- Kd (protein: 3D6 FAB ANTIBODY, PDB entry 4onf): 0.0012 µM (active)

Compound: H-TNEFYA-OH
- Kd (protein: the PDZ Tandem of Syntenin 1, PDB entry 1ybo): 160 µM (active)

Compound: H-TYKFFEQ-OH
- Kd (protein: adaptor protein complex 4 (AP-4) mu4 subunit C-terminal domain D190A mutant, PDB entry 4mdr): 40.6 µM (active)

Compound: Oc1ccc(F)cc1O
- Kd (protein: Protocatechuate 3,4-dioxygenase alpha chain 3,4-PCD, PDB entry 4whq): 75 µM (active)
- Kd (protein: Protocatechuate 3,4-dioxygenase alpha chain 3,4-PCD, PDB entry 4whr): 75 µM (active)
- Kd (protein: Protocatechuate 3,4-dioxygenase alpha chain 3,4-PCD, PDB entry 4whs): 75 µM (active)

Compound: H-MFAAFDYIA-OH
- Kd (protein: 3-phosphoinositide-dependent protein kinase 1 PDK1, PDB entry 4rrv): 0.04 µM (active)

Compound: CSCC[C@H](NC(=O)[C@@H](N)CC(=O)O)C(=O)N[C@@H](Cc1ccc(O)cc1)C(=O)N[C@@H](C)C(=O)O (H-DMYA-OH)
- Kd (protein: E3 ubiquitin-protein ligase RNF31 HOIP PUB Domain, PDB entry 4p0b): 0.29 µM (active)
